Results: article PMC5540273 (PLoS ONE, 2017)
Read-outs that look alike come from different tables or passages of the source.

Assays:
Details in all cases: n = 1
KIT = test system: KIT
LATS1 = test system: LATS1
LATS2 = test system: LATS2
LCK = test system: LCK
LIMK1 = test system: LIMK1
LIMK2 = test system: LIMK2
LKB1 = test system: T1, LKB1
T1 construct: gene STK11

LOK = test system: T2, LOK
T2 construct: gene STK10

LRRK2 = test system: LRRK2
LTK = test system: LTK
LYN = test system: LYN
LZK = test system: T3, LZK
T3 construct: gene MAP3K13

MAK = test system: MAK
MAP3K15 = test system: MAP3K15
MAP3K1 = test system: MAP3K1
MAP3K2 = test system: MAP3K2
MAP3K3 = test system: MAP3K3
MAP3K4 = test system: MAP3K4
MAP4K2 = test system: MAP4K2
MAP4K3 = test system: MAP4K3
[1] = concentration: 1 μM, replicates: in singlicate
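Note: KINOMEscan kinase panel screen.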

In the case of `O=C1NC(=O)C(N2CCc3ccccc32)=C1c1ccccc1Cl` [SB-373598], the “%Inh” value (KIT; [1]) is reported as 2%, the “%Inh” value (LATS1; [1]) is reported as 0% and the “%Inh” value (LATS2; [1]) is reported as 19%. The “%Inh” value (LCK; [1]) was 35%, the “%Inh” value (LIMK1; [1]) was 21% and the “%Inh” value (LIMK2; [1]) was 15%. For the same compound, the “%Inh” value (LKB1; [1]) was 2%, the “%Inh” value (LOK; [1]) was 10% and the “%Inh” value (LRRK2; [1]) was 0%. For the same compound, the “%Inh” value (LTK; [1]) was 99.1%, the “%Inh” value (LYN; [1]) was 17% and the “%Inh” value (LZK; [1]) was 0%. The “%Inh” value (MAK; [1]) was 9%, the “%Inh” value (MAP3K15; [1]) was 9% and the “%Inh” value (MAP3K1; [1]) was 23%. The “%Inh” value (MAP3K2; [1]) was 4%, the “%Inh” value (MAP3K3; [1]) was 4% and the “%Inh” value (MAP3K4; [1]) was 29%. For the same compound, the “%Inh” value (MAP4K2; [1]) was 21% and the “%Inh” value (MAP4K3; [1]) was 1%.

With `Cn1ccc2ncnc(Oc3ccc(NC(=O)Nc4ccccc4)cc3)c21` the “%Inh” value (KIT; [1]) was 100%, the “%Inh” value (LATS1; [1]) was 16% and the “%Inh” value (LATS2; [1]) was 13%. The “%Inh” value (LCK; [1]) was 20%, the “%Inh” value (LIMK1; [1]) was 1% and the “%Inh” value (LIMK2; [1]) was 1%. The “%Inh” value (LKB1; [1]) was 0%, the “%Inh” value (LOK; [1]) was 94.8% and the “%Inh” value (LRRK2; [1]) was 24%. The “%Inh” value (LTK; [1]) was 0%, the “%Inh” value (LYN; [1]) was 6% and the “%Inh” value (LZK; [1]) was 9%. The “%Inh” value (MAK; [1]) was 6%, the “%Inh” value (MAP3K15; [1]) was 0% and the “%Inh” value (MAP3K1; [1]) was 0%. For the same compound, the “%Inh” value (MAP3K2; [1]) was 0%, the “%Inh” value (MAP3K3; [1]) was 11% and the “%Inh” value (MAP3K4; [1]) was 10%. For the same compound, the “%Inh” value (MAP4K2; [1]) was 0% and the “%Inh” value (MAP4K3; [1]) was 18%.

In the case of `Cc1ccc(NC(=O)Nc2cccc(C(F)(F)F)c2)cc1` [GSK955403], the “%Inh” value (KIT; 1 µM) is reported as 91.4%, the “%Inh” value (LATS1; 1 µM) is reported as 0% and the “%Inh” value (LATS2; 1 µM) is reported as 20%. The “%Inh” value (LCK; 1 µM) was 6%, the “%Inh” value (LIMK1; 1 µM) was 0% and the “%Inh” value (LIMK2; 1 µM) was 10%. For the same compound, the “%Inh” value (LKB1; 1 µM) was 16%, the “%Inh” value (LOK; 1 µM) was 0% and the “%Inh” value (LRRK2; 1 µM) was 0%. For the same compound, the “%Inh” value (LTK; 1 µM) was 0%, the “%Inh” value (LYN; 1 µM) was 0% and the “%Inh” value (LZK; 1 µM) was 0%. The “%Inh” value (MAK; 1 µM) was 0%, the “%Inh” value (MAP3K15; 1 µM) was 0% and the “%Inh” value (MAP3K1; 1 µM) was 0%. The “%Inh” value (MAP3K2; 1 µM) was 0%, the “%Inh” value (MAP3K3; 1 µM) was 3% and the “%Inh” value (MAP3K4; 1 µM) was 35%. For the same compound, the “%Inh” value (MAP4K2; 1 µM) was 0% and the “%Inh” value (MAP4K3; 1 µM) was 0%.

`Cc1ccc(NC(=O)Nc2cc(C(C)(C)C)nn2-c2ccccc2)cc1` [GSK1014915] was tested, and the “%Inh” value (KIT; [1]) was 98.6%, the “%Inh” value (LATS1; [1]) was 31% and the “%Inh” value (LATS2; [1]) was 0%. The “%Inh” value (LCK; [1]) was 24%, the “%Inh” value (LIMK1; [1]) was 5% and the “%Inh” value (LIMK2; [1]) was 0%. For the same compound, the “%Inh” value (LKB1; [1]) was 0%, the “%Inh” value (LOK; [1]) was 60% and the “%Inh” value (LRRK2; [1]) was 0%. For the same compound, the “%Inh” value (LTK; [1]) was 67%, the “%Inh” value (LYN; [1]) was 0% and the “%Inh” value (LZK; [1]) was 0%. For the same compound, the “%Inh” value (MAK; [1]) was 10%, the “%Inh” value (MAP3K15; [1]) was 16% and the “%Inh” value (MAP3K1; [1]) was 17%. For the same compound, the “%Inh” value (MAP3K2; [1]) was 17%, the “%Inh” value (MAP3K3; [1]) was 0% and the “%Inh” value (MAP3K4; [1]) was 3%. For the same compound, the “%Inh” value (MAP4K2; [1]) was 0% and the “%Inh” value (MAP4K3; [1]) was 10%.

`Fc1cc(Cl)ccc1Nc1ccnc2cc(-c3ccc(CN4CCCCC4)o3)ccc12` [GW560116] was tested, and the “%Inh” value (KIT; [1]) was 61%, the “%Inh” value (LATS1; [1]) was 3% and the “%Inh” value (LATS2; [1]) was 0%. For the same compound, the “%Inh” value (LCK; [1]) was 35%, the “%Inh” value (LIMK1; [1]) was 0% and the “%Inh” value (LIMK2; [1]) was 0%. For the same compound, the “%Inh” value (LKB1; [1]) was 0%, the “%Inh” value (LOK; [1]) was 0% and the “%Inh” value (LRRK2; [1]) was 0%. The “%Inh” value (LTK; [1]) was 8%, the “%Inh” value (LYN; [1]) was 0% and the “%Inh” value (LZK; [1]) was 7%. The “%Inh” value (MAK; [1]) was 52%, the “%Inh” value (MAP3K15; [1]) was 0% and the “%Inh” value (MAP3K1; [1]) was 0%. The “%Inh” value (MAP3K2; [1]) was 0%, the “%Inh” value (MAP3K3; [1]) was 0% and the “%Inh” value (MAP3K4; [1]) was 0%. For the same compound, the “%Inh” value (MAP4K2; [1]) was 0% and the “%Inh” value (MAP4K3; [1]) was 0%.

With `O=C(Nc1ccc2c(c1)OCO2)NC1CCN(c2ccnc(Nc3ccc(F)cc3)n2)C1` (centres unmarked) [GSK1379724] the “%Inh” value (KIT; [1]) was 54%, the “%Inh” value (LATS1; [1]) was 0% and the “%Inh” value (LATS2; [1]) was 0%. The “%Inh” value (LCK; [1]) was 12%, the “%Inh” value (LIMK1; [1]) was 41% and the “%Inh” value (LIMK2; [1]) was 0%. The “%Inh” value (LKB1; [1]) was 0%, the “%Inh” value (LOK; [1]) was 0% and the “%Inh” value (LRRK2; [1]) was 28%. The “%Inh” value (LTK; [1]) was 0%, the “%Inh” value (LYN; [1]) was 0% and the “%Inh” value (LZK; [1]) was 0%. For the same compound, the “%Inh” value (MAK; [1]) was 0%, the “%Inh” value (MAP3K15; [1]) was 0% and the “%Inh” value (MAP3K1; [1]) was 11%. For the same compound, the “%Inh” value (MAP3K2; [1]) was 6%, the “%Inh” value (MAP3K3; [1]) was 0% and the “%Inh” value (MAP3K4; [1]) was 40%. For the same compound, the “%Inh” value (MAP4K2; [1]) was 0% and the “%Inh” value (MAP4K3; [1]) was 0%.

For `CS(=O)(=O)c1ccc(-c2c(-c3ncn[nH]3)sc(N3CCOCC3)c2C#N)cc1`, the “%Inh” value (KIT; [1]) was 28%, the “%Inh” value (LATS1; [1]) was 24% and the “%Inh” value (LATS2; [1]) was 9%. For the same compound, the “%Inh” value (LCK; [1]) was 8%, the “%Inh” value (LIMK1; [1]) was 0% and the “%Inh” value (LIMK2; [1]) was 3%. The “%Inh” value (LKB1; [1]) was 0%, the “%Inh” value (LOK; [1]) was 31% and the “%Inh” value (LRRK2; [1]) was 0%. For the same compound, the “%Inh” value (LTK; [1]) was 28%, the “%Inh” value (LYN; [1]) was 0% and the “%Inh” value (LZK; [1]) was 0%. For the same compound, the “%Inh” value (MAK; [1]) was 36%, the “%Inh” value (MAP3K15; [1]) was 0% and the “%Inh” value (MAP3K1; [1]) was 26%. The “%Inh” value (MAP3K2; [1]) was 6%, the “%Inh” value (MAP3K3; [1]) was 27% and the “%Inh” value (MAP3K4; [1]) was 2%. For the same compound, the “%Inh” value (MAP4K2; [1]) was 0% and the “%Inh” value (MAP4K3; [1]) was 0%.

With `Cn1ccc2ncnc(Oc3ccc(Nc4nc5ccccc5[nH]4)cc3)c21` the “%Inh” value (KIT; [1]) was 77%, the “%Inh” value (LATS1; [1]) was 0% and the “%Inh” value (LATS2; [1]) was 0%. The “%Inh” value (LCK; [1]) was 0%, the “%Inh” value (LIMK1; [1]) was 0% and the “%Inh” value (LIMK2; [1]) was 0%. The “%Inh” value (LKB1; [1]) was 3%, the “%Inh” value (LOK; [1]) was 93.7% and the “%Inh” value (LRRK2; [1]) was 0%. The “%Inh” value (LTK; [1]) was 0%, the “%Inh” value (LYN; [1]) was 0% and the “%Inh” value (LZK; [1]) was 0%. The “%Inh” value (MAK; [1]) was 5%, the “%Inh” value (MAP3K15; [1]) was 0% and the “%Inh” value (MAP3K1; [1]) was 0%. For the same compound, the “%Inh” value (MAP3K2; [1]) was 0%, the “%Inh” value (MAP3K3; [1]) was 0% and the “%Inh” value (MAP3K4; [1]) was 0%. For the same compound, the “%Inh” value (MAP4K2; [1]) was 0% and the “%Inh” value (MAP4K3; [1]) was 9%.

`COc1cccc(-c2cc(-c3c[nH]nc3-c3ccccn3)ccn2)c1` [GW680338] was tested, and the “%Inh” value (KIT; [1]) was 9%, the “%Inh” value (LATS1; [1]) was 64% and the “%Inh” value (LATS2; [1]) was 0%. The “%Inh” value (LCK; [1]) was 10%, the “%Inh” value (LIMK1; [1]) was 0% and the “%Inh” value (LIMK2; [1]) was 15%. For the same compound, the “%Inh” value (LKB1; [1]) was 1%, the “%Inh” value (LOK; [1]) was 10% and the “%Inh” value (LRRK2; [1]) was 6%. The “%Inh” value (LTK; [1]) was 0%, the “%Inh” value (LYN; [1]) was 26% and the “%Inh” value (LZK; [1]) was 28%. For the same compound, the “%Inh” value (MAK; [1]) was 100%, the “%Inh” value (MAP3K15; [1]) was 0% and the “%Inh” value (MAP3K1; [1]) was 15%. For the same compound, the “%Inh” value (MAP3K2; [1]) was 0%, the “%Inh” value (MAP3K3; [1]) was 0% and the “%Inh” value (MAP3K4; [1]) was 15%. For the same compound, the “%Inh” value (MAP4K2; [1]) was 8% and the “%Inh” value (MAP4K3; [1]) was 0%.

For `Cl.O=C(Nc1cccc(-c2nn3ncccc3c2-c2ccnc(Nc3cccnc3)n2)c1)c1c(F)cccc1F` [GSK312879], the “%Inh” value (KIT; [1]) was 36%, the “%Inh” value (LATS1; [1]) was 2% and the “%Inh” value (LATS2; [1]) was 0%. The “%Inh” value (LCK; [1]) was 44%, the “%Inh” value (LIMK1; [1]) was 2% and the “%Inh” value (LIMK2; [1]) was 0%. For the same compound, the “%Inh” value (LKB1; [1]) was 0%, the “%Inh” value (LOK; [1]) was 0% and the “%Inh” value (LRRK2; [1]) was 39%. For the same compound, the “%Inh” value (LTK; [1]) was 3%, the “%Inh” value (LYN; [1]) was 18% and the “%Inh” value (LZK; [1]) was 0%. For the same compound, the “%Inh” value (MAK; [1]) was 25%, the “%Inh” value (MAP3K15; [1]) was 24% and the “%Inh” value (MAP3K1; [1]) was 24%. The “%Inh” value (MAP3K2; [1]) was 16%, the “%Inh” value (MAP3K3; [1]) was 0% and the “%Inh” value (MAP3K4; [1]) was 4%. For the same compound, the “%Inh” value (MAP4K2; [1]) was 0% and the “%Inh” value (MAP4K3; [1]) was 3%.
